Among the data in ChEMBL document CHEMBL3988442, “University of Dundee, Small-Polar-MMV Screening Library” (2021) are Percent Effect values, retold here.

Holding throughout (design): scale not given: direction of the effect not stated beside the values
In test [1] the target is Protein translocase subunit SecA (Escherichia coli (strain K12)) (UniProt P10408). Kind of test: Assay to Identify E. coli SecA ATPase Inhibitors. The format is functional. The conditions noted are these: 30 µM.
For test [2], the target named is T1, Ubiquitin-activating enzyme e1, putative (Leishmania donovani (strain BPK282A1)) (UniProt E9BSI1).
T1 sequence (whole entry): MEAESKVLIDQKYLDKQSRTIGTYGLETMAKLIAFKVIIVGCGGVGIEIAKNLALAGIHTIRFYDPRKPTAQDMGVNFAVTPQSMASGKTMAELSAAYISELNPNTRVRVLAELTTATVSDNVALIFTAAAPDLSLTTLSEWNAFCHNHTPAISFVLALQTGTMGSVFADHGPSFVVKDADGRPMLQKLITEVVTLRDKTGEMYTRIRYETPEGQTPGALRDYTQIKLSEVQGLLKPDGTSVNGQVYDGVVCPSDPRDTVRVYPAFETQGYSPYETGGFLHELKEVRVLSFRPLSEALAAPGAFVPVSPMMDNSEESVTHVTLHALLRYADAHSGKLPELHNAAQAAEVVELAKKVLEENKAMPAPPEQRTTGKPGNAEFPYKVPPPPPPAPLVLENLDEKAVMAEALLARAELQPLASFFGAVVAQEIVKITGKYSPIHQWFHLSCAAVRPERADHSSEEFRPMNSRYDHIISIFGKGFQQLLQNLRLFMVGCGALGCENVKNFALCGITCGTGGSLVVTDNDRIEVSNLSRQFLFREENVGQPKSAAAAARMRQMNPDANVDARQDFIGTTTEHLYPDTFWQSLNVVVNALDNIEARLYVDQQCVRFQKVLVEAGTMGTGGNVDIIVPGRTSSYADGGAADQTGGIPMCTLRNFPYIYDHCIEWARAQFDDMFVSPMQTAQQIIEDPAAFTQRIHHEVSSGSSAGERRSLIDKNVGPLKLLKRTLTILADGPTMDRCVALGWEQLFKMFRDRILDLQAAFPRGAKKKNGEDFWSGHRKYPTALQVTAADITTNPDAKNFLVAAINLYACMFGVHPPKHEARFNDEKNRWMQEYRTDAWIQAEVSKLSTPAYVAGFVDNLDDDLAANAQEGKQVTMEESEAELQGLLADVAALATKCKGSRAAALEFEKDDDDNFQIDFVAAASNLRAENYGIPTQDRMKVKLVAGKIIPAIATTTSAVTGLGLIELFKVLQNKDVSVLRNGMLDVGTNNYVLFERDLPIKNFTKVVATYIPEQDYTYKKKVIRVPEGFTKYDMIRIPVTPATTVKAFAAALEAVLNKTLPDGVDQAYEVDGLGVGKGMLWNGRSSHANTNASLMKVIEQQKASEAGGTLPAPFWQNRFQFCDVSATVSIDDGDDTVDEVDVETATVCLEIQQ
Kind of test: Leishmania donovani Ubiquitin Activating Enzyme (LdE1). The format is functional. The conditions noted are these: 30 µM.

For test [3], the target named is AMP-activated protein kinase, AMPK (Homo sapiens) (UniProt P54646+O43741+P54619+Q9UGJ0+Q9Y478+Q13131+Q9UGI9). Briefly: AMP-dependent Kinase enzyme assay. An in vitro enzyme assay that detects ADP turnover that is directly proportional to AMPK activity. This uses naive AMPK that is activated during the assay with MK-8722. The format is functional. The following applies: 30 µM.

In test [4] the target is Sialic acid-binding Ig-like lectin 9 (Homo sapiens) (UniProt Q9Y336). Briefly: Hs-Siglec9 ALPHAscreen SOP 20170721. The following applies: 10 µM.
Chain of Sialic acid-binding Ig-like lectin 9 (Homo sapiens) (Q9Y336 whole entry): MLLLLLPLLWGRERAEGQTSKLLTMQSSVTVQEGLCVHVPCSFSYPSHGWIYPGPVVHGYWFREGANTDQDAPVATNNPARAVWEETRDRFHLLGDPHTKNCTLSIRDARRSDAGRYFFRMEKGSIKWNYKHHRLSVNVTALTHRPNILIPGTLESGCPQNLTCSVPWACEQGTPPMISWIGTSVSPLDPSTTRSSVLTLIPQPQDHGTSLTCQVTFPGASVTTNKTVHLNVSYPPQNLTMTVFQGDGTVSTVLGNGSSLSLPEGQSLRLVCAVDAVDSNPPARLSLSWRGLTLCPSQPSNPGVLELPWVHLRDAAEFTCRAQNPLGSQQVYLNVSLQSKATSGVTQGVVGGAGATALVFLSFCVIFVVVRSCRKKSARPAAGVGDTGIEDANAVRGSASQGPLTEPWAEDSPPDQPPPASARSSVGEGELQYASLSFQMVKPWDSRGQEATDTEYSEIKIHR
Another test has as its system Trypanosoma cruzi. Kind of test: Trypanosoma cruzi phosphomannomutase and mannose-1-phosphate guanylyltransferase assay. The format is functional. The following applies: 10 µM.
For test [5], the target named is T2, Arginase-2, mitochondrial (Homo sapiens) (UniProt P78540).
T2 sequence (whole entry): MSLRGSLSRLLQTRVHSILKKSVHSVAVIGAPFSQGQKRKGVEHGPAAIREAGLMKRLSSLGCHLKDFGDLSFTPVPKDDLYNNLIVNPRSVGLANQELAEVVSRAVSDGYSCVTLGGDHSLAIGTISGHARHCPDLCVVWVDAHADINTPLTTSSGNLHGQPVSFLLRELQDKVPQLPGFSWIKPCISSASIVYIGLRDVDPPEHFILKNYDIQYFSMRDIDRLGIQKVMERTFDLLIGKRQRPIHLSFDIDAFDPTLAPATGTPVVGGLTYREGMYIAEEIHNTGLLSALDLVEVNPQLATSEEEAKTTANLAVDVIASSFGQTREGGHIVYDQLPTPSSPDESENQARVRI
Briefly: in vitro enzyme assay to detect the production of urea directly proportional to the activity of Arginase II. Also: in the data most compounds retested in dose-response had high values. The format is functional. The conditions noted are these: 33.3 µM.

Test [6] addresses T3, Proteasome subunit beta (Trypanosoma cruzi) (UniProt O96673).
T3 sequence (whole entry): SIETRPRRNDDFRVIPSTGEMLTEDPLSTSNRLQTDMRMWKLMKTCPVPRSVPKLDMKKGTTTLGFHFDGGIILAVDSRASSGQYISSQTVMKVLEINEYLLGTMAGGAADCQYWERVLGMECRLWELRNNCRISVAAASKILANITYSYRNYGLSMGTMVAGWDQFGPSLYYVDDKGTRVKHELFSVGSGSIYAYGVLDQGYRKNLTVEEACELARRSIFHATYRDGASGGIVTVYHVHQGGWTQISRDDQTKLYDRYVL
Kind of test: Trypanosoma cruzi proteasome chymotrypsin-like activity (TcProtChymo) assay. Also: in the data most compounds retested in dose-response had high values. The following applies: 9.37 µM. The format is functional.

The species named for another test is Homo sapiens. Briefly: To identify inhibition of the IFN signalling (Jak-Stat) pathway via expression of an eGFP reporter gene under the control of an IFN-stimulated response element (ISRE) containing MxA promoter. The test is classed as functional. The following applies: 30 µM. A general note: A reporter such as luciferase makes a cellular process visible.
Test [7] deals with T4, Tyrosyl-tRNA synthetase, putative (Trypanosoma cruzi (strain CL Brener)) (UniProt Q4DSP6).
T4 sequence (whole entry): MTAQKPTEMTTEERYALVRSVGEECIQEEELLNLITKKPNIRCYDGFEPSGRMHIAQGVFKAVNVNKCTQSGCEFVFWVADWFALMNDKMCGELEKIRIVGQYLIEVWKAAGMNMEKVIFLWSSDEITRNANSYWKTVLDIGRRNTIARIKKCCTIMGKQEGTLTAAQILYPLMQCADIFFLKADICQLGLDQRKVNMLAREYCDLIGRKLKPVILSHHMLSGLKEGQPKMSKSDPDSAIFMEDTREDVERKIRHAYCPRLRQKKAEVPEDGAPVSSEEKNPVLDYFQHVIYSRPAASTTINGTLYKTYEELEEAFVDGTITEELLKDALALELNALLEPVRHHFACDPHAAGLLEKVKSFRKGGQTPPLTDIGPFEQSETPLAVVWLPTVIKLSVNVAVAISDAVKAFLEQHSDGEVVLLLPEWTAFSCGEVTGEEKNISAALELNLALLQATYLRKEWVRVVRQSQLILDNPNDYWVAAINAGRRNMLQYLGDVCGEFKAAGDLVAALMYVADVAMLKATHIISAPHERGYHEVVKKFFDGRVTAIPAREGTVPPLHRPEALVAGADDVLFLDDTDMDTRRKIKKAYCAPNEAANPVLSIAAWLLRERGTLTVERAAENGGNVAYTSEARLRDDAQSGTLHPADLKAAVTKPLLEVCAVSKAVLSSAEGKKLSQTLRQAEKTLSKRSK
Kind of test: Trypanosoma cruzi tyrosyl tRNA synthetase (TcYRS) _High Tyrosine SOP. Also: in the data most compounds retested in dose-response had high values. The test is classed as functional. The conditions noted are these: 30 µM.

The target of test [8] is T4, Tyrosyl-tRNA synthetase, putative (Trypanosoma cruzi (strain CL Brener)). Briefly: Trypanosoma cruzi tyrosyl tRNA synthetase (TcYRS) SOP. The test is classed as functional. The following applies: 30 µM.
Test [9] deals with Chromo domain-containing protein 1 (Saccharomyces cerevisiae (strain ATCC 204508 / S288c) (Baker's yeast)) (UniProt P32657). Kind of test: ScCHD-1 Enzyme Inhibition Assay. Also: in the data most compounds retested in dose-response had high values. The test is classed as functional. The following applies: 30 µM.
Chain of Chromo domain-containing protein 1 (Saccharomyces cerevisiae (strain ATCC 204508 / S288c) (Baker's yeast)) (P32657 whole entry, the tested form may be a part): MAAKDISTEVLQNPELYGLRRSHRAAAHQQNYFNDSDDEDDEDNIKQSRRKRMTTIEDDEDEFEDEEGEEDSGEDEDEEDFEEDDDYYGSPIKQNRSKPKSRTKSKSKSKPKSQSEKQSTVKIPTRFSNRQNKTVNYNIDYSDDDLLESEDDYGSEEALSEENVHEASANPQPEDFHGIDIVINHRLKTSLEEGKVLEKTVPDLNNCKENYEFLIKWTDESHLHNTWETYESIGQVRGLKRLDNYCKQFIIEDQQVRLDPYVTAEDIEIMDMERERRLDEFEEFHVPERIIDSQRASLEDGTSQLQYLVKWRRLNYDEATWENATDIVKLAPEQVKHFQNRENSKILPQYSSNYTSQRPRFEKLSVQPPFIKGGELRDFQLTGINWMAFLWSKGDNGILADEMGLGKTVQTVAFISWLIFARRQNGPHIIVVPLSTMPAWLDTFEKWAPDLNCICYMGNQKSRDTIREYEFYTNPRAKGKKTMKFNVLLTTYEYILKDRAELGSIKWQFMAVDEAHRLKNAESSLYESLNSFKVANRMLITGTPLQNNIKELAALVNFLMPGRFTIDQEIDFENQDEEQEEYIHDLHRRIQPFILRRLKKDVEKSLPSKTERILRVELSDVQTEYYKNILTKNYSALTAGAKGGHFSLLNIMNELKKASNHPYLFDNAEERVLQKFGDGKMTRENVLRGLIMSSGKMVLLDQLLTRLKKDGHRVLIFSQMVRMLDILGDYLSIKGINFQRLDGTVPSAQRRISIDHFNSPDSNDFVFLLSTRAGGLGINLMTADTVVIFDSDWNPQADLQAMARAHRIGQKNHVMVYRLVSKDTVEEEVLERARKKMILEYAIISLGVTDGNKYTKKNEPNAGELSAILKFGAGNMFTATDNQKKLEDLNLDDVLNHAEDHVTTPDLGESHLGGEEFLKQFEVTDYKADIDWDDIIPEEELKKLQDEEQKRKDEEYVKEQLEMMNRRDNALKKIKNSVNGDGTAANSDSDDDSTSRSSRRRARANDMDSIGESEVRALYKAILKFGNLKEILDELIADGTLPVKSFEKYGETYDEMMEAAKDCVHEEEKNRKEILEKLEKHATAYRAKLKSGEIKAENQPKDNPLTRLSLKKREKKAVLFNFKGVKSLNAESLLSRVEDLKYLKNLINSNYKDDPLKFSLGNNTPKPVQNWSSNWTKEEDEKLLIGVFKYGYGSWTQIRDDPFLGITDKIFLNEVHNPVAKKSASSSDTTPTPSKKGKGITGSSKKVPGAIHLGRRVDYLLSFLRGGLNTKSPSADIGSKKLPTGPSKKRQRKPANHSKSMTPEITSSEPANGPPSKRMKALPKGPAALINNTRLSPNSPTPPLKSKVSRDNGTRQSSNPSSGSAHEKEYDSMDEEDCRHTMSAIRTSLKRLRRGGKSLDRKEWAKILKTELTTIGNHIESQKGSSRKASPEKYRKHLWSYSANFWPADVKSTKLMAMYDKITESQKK

SMILES strings stand for the structures. For some of these results: Measured potencies and affinities stand elsewhere.

Chain of Protein translocase subunit SecA (Escherichia coli (strain K12)) (P10408 whole entry): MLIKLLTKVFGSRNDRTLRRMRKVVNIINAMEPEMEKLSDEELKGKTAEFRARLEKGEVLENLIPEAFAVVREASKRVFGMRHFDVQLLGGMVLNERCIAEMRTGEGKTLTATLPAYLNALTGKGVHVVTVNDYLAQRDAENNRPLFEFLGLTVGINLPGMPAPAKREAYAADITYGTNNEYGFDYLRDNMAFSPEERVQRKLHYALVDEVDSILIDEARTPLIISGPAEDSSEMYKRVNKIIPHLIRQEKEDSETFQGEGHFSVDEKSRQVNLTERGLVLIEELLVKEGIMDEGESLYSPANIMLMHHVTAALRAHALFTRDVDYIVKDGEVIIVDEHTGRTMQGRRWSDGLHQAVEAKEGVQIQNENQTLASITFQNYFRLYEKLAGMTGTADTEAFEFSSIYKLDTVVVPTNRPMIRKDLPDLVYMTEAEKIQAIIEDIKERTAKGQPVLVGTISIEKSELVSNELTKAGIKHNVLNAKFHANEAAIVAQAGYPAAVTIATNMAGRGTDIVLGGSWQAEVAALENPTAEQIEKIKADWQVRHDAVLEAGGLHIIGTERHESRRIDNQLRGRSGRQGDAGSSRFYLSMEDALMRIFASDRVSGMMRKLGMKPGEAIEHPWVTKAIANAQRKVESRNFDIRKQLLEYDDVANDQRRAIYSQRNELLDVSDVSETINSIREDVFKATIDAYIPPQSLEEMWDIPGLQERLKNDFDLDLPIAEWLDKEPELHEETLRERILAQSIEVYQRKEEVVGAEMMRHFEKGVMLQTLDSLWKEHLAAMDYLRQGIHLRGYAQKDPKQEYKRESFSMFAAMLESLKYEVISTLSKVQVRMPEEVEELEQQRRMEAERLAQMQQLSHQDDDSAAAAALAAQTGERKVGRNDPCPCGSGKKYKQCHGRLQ

`c1csc(-c2nc(CN3CCOC(Cn4cncn4)C3)co2)c1` (stereo unspecified): the Percent Effect in test [1] was -2.48%; in [2], 10.8%; in test [3], -9.47%; in [4] it was -3.91%; in the test with Trypanosoma cruzi, -0.0943%; in test [5], -6.01%. Moreover, the Percent Effect is 20.4% in [6]; 9.28% in the test filed under Homo sapiens; 9.36% in test [7]; 18.5% in test [8]; -5.77% in [9].
As to `c1ccc(Cn2cc(CNCC3CCCN3c3cccnn3)cn2)cc1` (stereo unspecified), the Percent Effect was -3.01% in test [1]; 7.89% in test [2]; -1.98% in [3]; -4.74% in test [4]; 1.96% with Trypanosoma cruzi; -7.55% in test [5]. Moreover, the Percent Effect in [6] was 15.5%; in the test filed under Homo sapiens, 1.15%; in [7], 15.3%; in test [8] it was 28.4%; in test [9] it was -4.79%.
As to `COc1cc(N2CC[C@H](O)[C@@H]2Cc2cnn(C)c2)ncn1`, the Percent Effect in [1] is -0.518%; in [2], 10.8%; in test [3], 1.19%; in test [4] it was -5.15%; in the test with Trypanosoma cruzi, -3.62%; in test [5], 8.6%. The Percent Effect in test [6] was 19.2%; in the test listed under Homo sapiens it was -8.64%; in test [7], 3.24%; in [8] it was 10.3%; in test [9] it was -2.09%.
Take `CC(C)CCN1CCNC(=O)C1CC(=O)N1CCc2sccc2C1` (stereo unspecified): the Percent Effect in test [1] is -4.93%; in test [2], 0%; in test [3] it was 0.663%; in test [4], 4.62%; in the test on Trypanosoma cruzi, 3.44%; in [5] it was -15.2%. The Percent Effect is 1.17% in [6]; -17.6% in the test filed under Homo sapiens; 4.3% in [7]; 8.64% in [8]; 1.1% in test [9].
As to `O=c1cc(CN2CCCC2)nc2n1CCCN(Cc1ccsc1)C2`, the Percent Effect was -0.492% in test [1]; 17.3% in test [2]; 3.4% in [3]; 2.2% in [4]; -1.57% with Trypanosoma cruzi; -9.68% in [5]. Further, the Percent Effect in test [6] is 14.4%; in the test filed under Homo sapiens, -8.49%; in test [7], 4.23%; in [8], 7.69%; in test [9], -10.8%.
Take `Cc1nc(C(C)C)sc1C(=O)NS(=O)(=O)c1ccc(C#N)cc1`: the Percent Effect in [1] is -1.22%; in [2] it was 8.11%; in test [3], -3.43%; in [4], 18.3%; with Trypanosoma cruzi, 5.99%; in [5] it was 9.52%. Also, the Percent Effect was 11.9% in test [6]; -9.57% in the test filed under Homo sapiens; 4.76% in test [7]; 9.76% in test [8]; -5.85% in test [9].
In the case of `COc1cc(C)c(CN2CCC3(CC2)C(C(=O)O)CC(=O)N3C)cc1C` (stereo unspecified), the Percent Effect in test [1] was -0.465%; in [2] it was 16%; in [3] it was -9.44%; in [4] it was 6.22%; in the test on Trypanosoma cruzi, 0.682%; in [5], 6.77%. Further, the Percent Effect in [6] is 10.3%; in the test listed under Homo sapiens it was 22.7%; in test [7], 3.83%; in test [8], 18.5%; in [9] it was -3.84%.
With `CNC(=O)c1ccc(C2CN(C(=O)c3cncs3)CCO2)nc1` (stereo unspecified), the Percent Effect is -2.48% in test [1]; 20.3% in [2]; 5.67% in [3]; 6.66% in test [4]; 1.19% in the test with Trypanosoma cruzi; -1.62% in [5]. Moreover, the Percent Effect in [6] was 11.1%; in the test filed under Homo sapiens, -10%; in test [7], 2.15%; in test [8] it was 16.9%; in test [9], -16.6%.
Regarding `CC(=O)c1ccc(N2CCC(CO)(CCOc3ccccc3)CC2)nc1`, the Percent Effect is -4.34% in [1]; 0% in test [2]; 3.88% in test [3]; 4.67% in test [4]; -3.05% in the test on Trypanosoma cruzi; 20.7% in test [5]. For the same molecule, the Percent Effect in test [6] is 9.48%; in the test listed under Homo sapiens it was 20.6%; in [7], 3.23%; in test [8] it was 8.64%; in test [9], 1.85%.
Consider `Cn1cnc2c1CCN(CCCOc1ccc(C#N)cc1)C2`, for which the Percent Effect was -7.51% in test [1]; 2.53% in test [2]; -0.357% in [3]; -0.18% in test [4]; -2.93% in the test on Trypanosoma cruzi; -1.14% in test [5]. Also, the Percent Effect is 5.98% in [6]; 20.4% in the test listed under Homo sapiens; -0.493% in test [7]; -1.27% in test [8]; -3.4% in [9].
As to `COCC1c2nnn(CC3CC3)c2CCN1C(=O)c1cccc(F)c1` (stereo unspecified), the Percent Effect in test [1] is -5.76%; in [2] it was 0%; in [3], -4.62%; in [4], 0.968%; in the test on Trypanosoma cruzi, -4.59%; in test [5], -0.248%. Besides, the Percent Effect in [6] came out at 3%; in the test listed under Homo sapiens it was 10%; in test [7], 5.38%; in test [8], 6.17%; in test [9] it was 1.63%.
